PubChem BioAssay (Tox21)
Records with an inconclusive call do not appear. Active and inactive are the calls of the source. Calls follow the shape of the full dose curve.

Legend:
[1] = target: Acetylcholinesterase (Homo sapiens) (UniProt P22303); experiment: Acetylcholinesterase (AChE) small molecule antagonists: colormetric cell-based qHTS assay (AID 1347395); also: nearly all actives have a fitted effect of over 30% in size
In short: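 In this cell-based qHTS, attached SH-SY5Y cells were treated with test chemicals for 30 min, after which acetylthiocholine hydrolysis was followed by DTNB colour development over 90 min at 37 C.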

[2] = target: Acetylcholinesterase (Homo sapiens) (UniProt P22303); experiment: Acetylcholinesterase (AChE) small molecule antagonists: enzyme-based qHTS assay (AID 1347397); details: Potency: AChE enzyme activity inhibition; outcome: AChE enzyme activity inhibition; also: nearly all actives have a fitted effect of over 55% in size
In short: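 Colorimetric DTNB readout of acetylthiocholine hydrolysis, 10 min at room temperature, after 30 min room-temperature exposure of 50 mU/mL recombinant human enzyme to compound; DMSO vehicle control.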

[3] = target: Acetylcholinesterase (Homo sapiens) (UniProt P22303); experiment: Acetylcholinesterase (AChE) small molecule antagonists: fluorescence cell-based qHTS assay (AID 1347398); details: Potency: AChE activity; outcome: AChE activity; also: nearly all actives have a fitted effect of over 50% in size
In short: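 Cellular AChE activity read as thiocholine from acetylthiocholine hydrolysis, detected by Thiolite Green fluorescence at 490/520 nm after 40 min at room temperature. Compounds were pre-incubated 30 min at 37 C on adherent SH-SY5Y cells.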

[4] = target: Acetylcholinesterase (Homo sapiens) (UniProt P22303); experiment: Acetylcholinesterase (AChE) small molecule antagonists: enzyme-based qHTS assay with human liver microsomes (AID 1347399); details: Potency: qHTS inhibition; outcome: qHTS inhibition; also: nearly all actives have a fitted effect of over 60% in size
In short: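 Recombinant human AChE (50 mU/mL in the enzyme mix) and human liver microsomes (0.25 mg/mL final) were preincubated with compound and NADPH (0.25 mg/mL final) for 30 min at 37 C. Acetylthiocholine/DTNB was then added; thiocholine was read colorimetrically after 10 min at room temperature.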
% is scaled to controls: 0 for no effect and ±100 for the full control effect.

Acetylcholinesterase (Homo sapiens), sequence (P22303 whole entry, looked up): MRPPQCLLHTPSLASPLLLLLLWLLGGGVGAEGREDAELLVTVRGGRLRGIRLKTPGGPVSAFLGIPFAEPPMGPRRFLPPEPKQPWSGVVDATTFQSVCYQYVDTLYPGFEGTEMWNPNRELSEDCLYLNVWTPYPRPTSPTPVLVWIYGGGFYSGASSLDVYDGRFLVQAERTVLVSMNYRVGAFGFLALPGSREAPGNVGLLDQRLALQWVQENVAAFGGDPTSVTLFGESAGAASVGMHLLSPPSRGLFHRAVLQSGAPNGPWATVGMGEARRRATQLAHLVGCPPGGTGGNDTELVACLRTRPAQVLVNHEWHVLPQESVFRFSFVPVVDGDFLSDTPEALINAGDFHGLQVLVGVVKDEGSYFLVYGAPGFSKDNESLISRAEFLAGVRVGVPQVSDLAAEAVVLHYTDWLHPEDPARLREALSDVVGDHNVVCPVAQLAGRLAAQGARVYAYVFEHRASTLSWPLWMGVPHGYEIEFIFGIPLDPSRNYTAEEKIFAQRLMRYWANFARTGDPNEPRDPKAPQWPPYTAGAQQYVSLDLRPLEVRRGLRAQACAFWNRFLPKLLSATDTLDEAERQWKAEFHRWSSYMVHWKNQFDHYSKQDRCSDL

CC(C)(C)c1cc(CCC(=O)NCCCCCCNC(=O)CCc2cc(C(C)(C)C)c(O)c(C(C)(C)C)c2)cc(C(C)(C)C)c1O
inactive: Potency [1] | Potency [2] | Potency [3] | Potency [4]

C=C(C)[C@@H]1CC[C@@H](C)C[C@@H]1O
inactive: Potency [1] | Potency [2] | Potency [3] | Potency [4]

COC(=O)C(C)=O
inactive: Potency [1] | Potency [2] | Potency [3] | Potency [4]

C=CC(C)(O)CC/C=C(\C)CCC=C(C)C (configuration not stated)
inactive: Potency [1] | Potency [2] | Potency [3] | Potency [4]

CCCN(CCC)C(=O)C(CCC(=O)O)NC(=O)c1ccccc1 (configuration not stated)
inactive: Potency [1] | Potency [2] | Potency [3] | Potency [4]

CCCCCCCCCCCCCCN(C)C
inactive: activity, negative = inhibition [1] 0.601% [at 23.6 µM] | activity change, negative = inhibition [2] 0.242% [at 23.6 µM] | activity change, negative = inhibition [3] 2.04% [at 23.8 µM] | activity change, negative = inhibition [4] 0.379% [at 23.6 µM]

CCNC(=O)NCc1cccc(Cl)c1
inactive: Potency [1] | Potency [2] | Potency [3] | Potency [4]

O=C(/C=C/c1ccccc1)OCCc1ccccc1
inactive: Potency [1] | Potency [2] | Potency [3] | Potency [4]

CC[C@H]1OC(=O)[C@H](C)[C@@H](O[C@H]2C[C@@](C)(OC)[C@@H](O)[C@H](C)O2)[C@H](C)[C@@H](O[C@@H]2O[C@H](C)C[C@H](N(C)C)[C@H]2O)[C@](C)(OC)C[C@@H](C)C(=O)[C@H](C)[C@@H](O)[C@]1(C)O
inactive: Potency [1] | Potency [2] | Potency [3] | Potency [4]

CC1OCCC1=O (configuration not stated)
inactive: Potency [1] | Potency [2] | Potency [3] | Potency [4]

Oc1c(Br)cc(Br)c2cccnc12
inactive: Potency [1] | Potency [2] | Potency [3] | Potency [4]

CCCCCOC(=O)CCCCC
inactive: Potency [1] | Potency [2] | Potency [3] | Potency [4]

COc1cccc(OC)c1
inactive: Potency [1] | Potency [2] | Potency [3] | Potency [4]

COc1cc(C(=O)OCCCN2CCCN(CCCOC(=O)c3cc(OC)c(OC)c(OC)c3)CC2)cc(OC)c1OC
inactive: Potency [1] | Potency [2] | Potency [3] | Potency [4]

CCOC(=O)Nc1ccc2c(c1)N(C(=O)CCN1CCOCC1)c1ccccc1S2
inactive: Potency [1] | Potency [2] | Potency [3] | Potency [4]

COC(=O)c1cc(Cl)ccc1OC
inactive: Potency [1] | Potency [2] | Potency [3] | Potency [4]

C[C@H]1c2cccc(O)c2C(O)=C2C(=O)[C@]3(O)C(O)=C(C(N)=O)C(=O)[C@@H](N(C)C)[C@@H]3[C@@H](O)[C@@H]21
inactive: Potency [1] | Potency [2] | Potency [3] | Potency [4]

CCC(C)C1CCCCC1=O (configuration not stated)
inactive: Potency [1] | Potency [2] | Potency [3] | Potency [4]

NCC(=O)O
inactive: activity, negative = inhibition [1] 0.505% [at 23.6 µM] | activity change, negative = inhibition [2] 0.147% [at 23.6 µM] | activity change, negative = inhibition [3] 6.61% [at 23.8 µM] | activity change, negative = inhibition [4] 0.434% [at 23.6 µM]

CC(C)O
inactive: Potency [1] | Potency [2] | Potency [3] | Potency [4]

CCCCOc1ccc(CC(=O)NO)cc1
inactive: Potency [1] | Potency [2] | Potency [3] | Potency [4]

NCC[C@H](O)C(=O)N[C@@H]1C[C@H](N)[C@@H](O[C@H]2O[C@H](CN)[C@@H](O)[C@H](O)[C@H]2O)[C@H](O)[C@H]1O[C@H]1O[C@H](CO)[C@@H](O)[C@H](N)[C@H]1O
inactive: activity, negative = inhibition [1] -3.35% [at 0.435 µM] | activity change, negative = inhibition [2] 0.773% [at 0.435 µM] | activity change, negative = inhibition [3] 5.79% [at 0.439 µM] | activity change, negative = inhibition [4] -1.18% [at 0.435 µM]

CCCCCCCCCCCCN1CCOCC1
inactive: Potency [1] | Potency [2] | Potency [3] | Potency [4]

NC(=O)CCCCC(N)=O
inactive: Potency [1] | Potency [2] | Potency [3] | Potency [4]

CCC=CC#N
inactive: Potency [1] | Potency [2] | Potency [3] | Potency [4]

CC(C)COC(=O)COc1ccc(Cl)cc1Cl
inactive: Potency [1] | Potency [2] | Potency [3] | Potency [4]

Oc1ccc(Cl)cc1C1CCCC1
inactive: Potency [1] | Potency [2] | Potency [3] | Potency [4]

OC(CN1CCC(Cc2ccc(F)cc2)CC1)c1ccc(Cl)cc1 (configuration not stated)
inactive: Potency [1] | Potency [2] | Potency [3] | Potency [4]

COc1ccc2sc(C(=O)Nc3nnn[nH]3)c(OC(C)C)c2c1
inactive: Potency [1] | Potency [2] | Potency [3] | Potency [4]

CC(C)(C)c1ccc(N)cc1
inactive: Potency [1] | Potency [2] | Potency [3] | Potency [4]

N#CC1(c2ccc(F)cc2)CCC(=O)CC1
inactive: Potency [1] | Potency [2] | Potency [3] | Potency [4]

CCCCCCCCOC(=O)CCCCCCCCC(=O)OCCCCCCCC
inactive: Potency [1] | Potency [2] | Potency [3] | Potency [4]

CCC1(C)C(=O)N(Cl)C(=O)N1Cl (configuration not stated)
inactive: Potency [1] | Potency [2] | Potency [3] | Potency [4]
